Screens (PubChem BioAssay)
SW480 rereplic – inducers of DNA re-replication in SW480 colon cancer cells | SW480 DNA re-replication, Hoechst DNA content imaging, 48 h | 340,000 tested, 1.8% active | Potency, µM (highest dose often 46.1 µM), actives largely listed as activators; note: nearly all actives have a fitted effect of over 55% in size
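Per well, 250 cells were exposed to pinned compound for 48 hr. Nuclear DNA was visualised with Hoechst (40 min, 37 C) and total object intensity recorded by fluorescence scanning.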
KB-V1 cytotox – kills drug-selected multidrug resistant KB-V1 cells | 400,000 tested, 3.4% active | KB-V1 MDR cells viability, CellTiter-Glo, 72 h | AID 1347076 | Potency, µM (titrated, usually from 46.1 µM), most hits filed as cytotoxic; note: nearly all actives have a fitted effect of over 60% in size
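qHTS viability screen in drug-selected KB-V1 MDR cells: 72 h compound treatment at 37 degrees C, ATP luminescence end point.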
HT1080NT lethal – kills 2HG-producing HT-1080-NT fibrosarcoma cells | HT-1080-NT fibrosarcoma viability, CellTiter-Glo ATP luminescence, 48 h | Potency, µM (top dose mostly 46.1 µM), actives largely listed as cytotoxic | 360,000 tested, 1.6% active | AID 686970;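 note: NT is the 2HG producing partner of a matched IDH1 knockdown line; nearly all actives have a fitted effect of over 55% in size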
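Viability of the 2HG-overproducing fibrosarcoma line after 48 hours of compound exposure at 37 degrees C was determined by luminescence with CellTiter-Glo, and concentration-effect curves were then fitted and categorized.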
HT1080 IDH1KD tx – kills HT-1080 cells with IDH1 knockdown; HT-1080 IDH1 knockdown viability, ATP luminescence, 48 h; Potency, µM (doses to about 46.1 µM), usual class: cytotoxic; AID 686971; 360,000 tested, 2% active
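HT-1080-IDH1KD cells (IDH1 knocked down), 750/well in RPMI with 5% FBS, treated with compound 48 h at 37 degrees C. Viability by CellTiter-Glo luminescence, normalised to DMSO and no-cell wells; concentration-response curves classed.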
MCF10A rereplic – induces DNA re-replication in MCF 10a normal breast cells. Potency, µM (top dose mostly 46.1 µM), actives largely listed as activators. MCF 10A DNA re-replication, Hoechst nuclear intensity, 48 h. AID 624296. 350,000 tested, 2.9% active; note: nearly all actives have a fitted effect of over 50% in size
KB-3-1 tox – KB-3-1 parental cell cytotoxicity; KB-3-1 viability, CellTiter-Glo ATP luminescence, 72 h; Potency, µM (series often up to 46.1 µM), hits mostly cytotoxic; 400,000 tested, 1.4% active; note: nearly all actives have a fitted effect of over 60% in size
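Screening of KB-3-1 cells (DMEM, 10% FBS, phenol-red free) ran from lowest to highest compound concentration; after 72 h at 37 °C viability was read luminescently and curves fitted.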
Each line names hits and unclear results; the compound was inactive in the other large screens. Most compounds without a hit are left out; they make up all but 8% or so of the library. Calls come from the whole dose curve; as a rule, active = well fitted curve in the direction sought with a large enough effect; inconclusive = small, poorly fitted or top-dose-only effect, or another doubt; inactive = no such curve, though single readings can be large; an effect the other way counts as inactive or inconclusive.

Cc1sc2nc(CN3CCOCC3)nc(NS(=O)(=O)c3ccccc3)c2c1C	none
CCCS(=O)(=O)NC(=O)C1(C)CCN1C(=O)Cc1ccc(Cl)cc1Cl (configuration not stated)	HT1080 IDH1KD tx inconclusive (no result: SW480 rereplic, MCF10A rereplic)
Cc1nn2c(-c3ccccc3)ccnc2c1-c1ccccc1	KB-V1 cytotox 14.6µM, MCF10A rereplic inconclusive
CCOC(=O)C1=C(COC(=O)CNS(=O)(=O)c2c(F)cc(F)cc2Br)NC(=O)NC1C (configuration not stated)	none
N/C(=N\c1nc2ccccc2o1)NC(=O)c1cccc(Cl)c1	SW480 rereplic 4.11µM
Cc1nnc(NC(=O)CCNC(=O)c2ccccc2Cl)s1	KB-3-1 tox inconclusive
COc1ccc(NC(=O)c2cccc3ccccc23)cc1	SW480 rereplic inconclusive, KB-V1 cytotox inconclusive, HT1080 IDH1KD tx inconclusive, MCF10A rereplic 20.6µM, KB-3-1 tox inconclusive
Cc1cc(N/N=C/c2ccc(O)cc2)c2cccc(C)c2n1	SW480 rereplic inconclusive, HT1080NT lethal inconclusive, HT1080 IDH1KD tx inconclusive, MCF10A rereplic inconclusive
COc1cc(OC)cc(C(=O)N2CC(=O)Nc3ccccc32)c1	SW480 rereplic 3.3µM, KB-V1 cytotox 2.3µM, HT1080NT lethal inconclusive, HT1080 IDH1KD tx inconclusive, MCF10A rereplic 1.5µM, KB-3-1 tox inconclusive
Cc1ccc(NC(=O)Cn2c(=O)ccc3cc(S(=O)(=O)N4CCC(C)CC4)ccc32)c(C)c1	none (no result: SW480 rereplic, HT1080NT lethal, HT1080 IDH1KD tx, MCF10A rereplic)
COc1cc(Cl)c(C)cc1Nc1c2c(nc3ccccc13)CCC2	KB-3-1 tox 4.1µM (no result: SW480 rereplic, HT1080NT lethal, HT1080 IDH1KD tx, MCF10A rereplic)
Cc1ccc2nc(-c3ccc(NC(=O)c4ccccc4S(C)(=O)=O)cc3)sc2c1	none (no result: SW480 rereplic, HT1080NT lethal, HT1080 IDH1KD tx, MCF10A rereplic)
COC1(OC)C(/C=C/c2ccc(Cl)cc2)C(C#N)(C#N)C1(OC)OC (configuration not stated)	SW480 rereplic inconclusive, KB-V1 cytotox inconclusive, HT1080 IDH1KD tx 20.6µM, MCF10A rereplic 6.51µM, KB-3-1 tox inconclusive
CCCCC(CC)CNC(=O)c1ccc2c(=O)n(Cc3ccc(OC)cc3)c(=O)[nH]c2c1 (configuration not stated)	none (no result: SW480 rereplic, HT1080NT lethal, HT1080 IDH1KD tx, MCF10A rereplic)
Cc1ccccc1C(=O)N1CCc2ccccc2C1	MCF10A rereplic 16.4µM
Cn1c(SCc2nnc(-c3ccccc3)o2)nc2ccccc21	KB-V1 cytotox inconclusive
CC1CCCN(C(=O)Cc2cccc3ccccc23)C1 (configuration not stated)	none
Cc1ccccc1-c1nc(NCC2CC2)nc2ccsc12	none (no result: SW480 rereplic, MCF10A rereplic)
COc1ccc(N2CCN(C(CNC(=O)C(=O)NCC3CCCO3)c3ccco3)CC2)cc1 (configuration not stated)	KB-V1 cytotox 4.1µM
COc1ccc(-n2c(C)cc(C(=O)CN3C(=O)C(=O)N(Cc4ccccc4)C3=O)c2C)cc1	KB-V1 cytotox inconclusive, HT1080NT lethal inconclusive, HT1080 IDH1KD tx inconclusive, MCF10A rereplic 5.8µM, KB-3-1 tox inconclusive
CN(Cc1cn[nH]c1-c1ccc2c(c1)OCO2)C1CCOCC1	none
CCc1ccc(C(=O)c2cn(CC(=O)Nc3ccc4c(c3)OCCO4)c3ccc(CC)cc3c2=O)cc1	none (no result: SW480 rereplic, HT1080NT lethal, HT1080 IDH1KD tx, MCF10A rereplic)
Cc1ccc(C(=O)NC(=S)N2CC(C)OC(C)C2)cc1[N+](=O)[O-] (configuration not stated)	SW480 rereplic inconclusive, KB-V1 cytotox inconclusive, HT1080NT lethal 3.5µM, HT1080 IDH1KD tx 2.8µM
O=C(CN1CCN(CC(=O)Nc2ccccc2F)CC1)Nc1ccc(Cl)c(C(F)(F)F)c1	none (no result: SW480 rereplic, HT1080NT lethal, HT1080 IDH1KD tx, MCF10A rereplic)
c1ccc(C2=NNC(=NC3CC3)SC2)cc1	HT1080NT lethal inconclusive, HT1080 IDH1KD tx 17.8µM, KB-3-1 tox inconclusive
Cc1cccc(C)c1NC(=O)c1c(O)c2ccccc2[nH]c1=O	KB-V1 cytotox inconclusive, KB-3-1 tox 18µM
Cc1cccc(C(=O)N(c2ccccn2)C(C)c2ccco2)c1 (configuration not stated)	none
Cc1cccc(/C=C2/Sc3ccc(C(=O)N4CCOCC4)cc3NC2=O)c1	MCF10A rereplic inconclusive
COc1ccc2c(Sc3ccccc3)c(C(=O)N3CCC(C)CC3)[nH]c2c1	none (no result: SW480 rereplic, HT1080NT lethal, HT1080 IDH1KD tx, MCF10A rereplic)
CN1CCN(c2nc(-c3ccccc3)nc(-c3ccc(F)cc3)c2C#N)CC1	SW480 rereplic inconclusive, MCF10A rereplic inconclusive
O=C(Cc1cccc2ccccc12)NC(NC(=S)Nc1ccccc1Cl)C(Cl)(Cl)Cl (configuration not stated)	KB-V1 cytotox inconclusive, MCF10A rereplic inconclusive
CCc1nc2ccc(C(=O)NCc3ccccc3OC)cn2c1N(CC)Cc1cccc(Br)c1	KB-V1 cytotox 16.4µM, HT1080NT lethal inconclusive, HT1080 IDH1KD tx inconclusive, KB-3-1 tox inconclusive (no result: SW480 rereplic, MCF10A rereplic)
Cc1c(C(=O)N(Cc2ccc(Cl)cc2)C2CCS(=O)(=O)C2)oc2ccccc12 (configuration not stated)	KB-V1 cytotox 8.2µM, HT1080NT lethal inconclusive, KB-3-1 tox inconclusive
O=C(OCc1nnc(-c2ccccc2)o1)c1ccccc1	none
COC(=O)[C@@]12C[C@@H](CC(=O)N3CCN(C(=O)C4CC4)CC3)C(=O)N(Cc3ccc4c(c3)OCO4)C1=CCC(C)(C)C2	KB-3-1 tox inconclusive (no result: SW480 rereplic, MCF10A rereplic)
CC1CCc2nc(NC(=O)Nc3ccc4c(c3)OCO4)sc2C1 (configuration not stated)	HT1080 IDH1KD tx inconclusive, MCF10A rereplic inconclusive, KB-3-1 tox 13µM
COc1ccc(N(CC(=O)N2CCc3ccccc32)S(=O)(=O)c2c(C)noc2C)cc1	KB-V1 cytotox 10.3µM, MCF10A rereplic inconclusive, KB-3-1 tox inconclusive
COC(=O)Cn1c(=O)c2c(n(Cc3ccccc3)c1=O)N/C(=C/c1ccc(OC)cc1)C2=O	SW480 rereplic 20.6µM, MCF10A rereplic 18.4µM
O=C(CSc1nnc(-c2ccc(C(F)(F)F)cn2)s1)c1ccc(Cl)cc1	none
CCCCOc1ccc2c(c1)/C(=C(\C(Cl)=C(Cl)Cl)[N+](=O)[O-])N2	KB-V1 cytotox 20.6µM, MCF10A rereplic inconclusive, KB-3-1 tox inconclusive
CN(C)c1ccc(-c2nc3cnccn3c2Nc2ccc3c(c2)OCCO3)cc1	MCF10A rereplic 18µM
Cc1sc(NC(=O)Cc2ccc3c(c2)OCO3)nc1-c1ccc2c(c1)CCN2C(=O)c1cccc(F)c1	none
CC(=O)Nc1ccc(-c2ccnc3c2CC(C)(C(=O)Nc2ccccc2)O3)cc1 (configuration not stated)	KB-V1 cytotox inconclusive, HT1080NT lethal inconclusive, HT1080 IDH1KD tx inconclusive (no result: SW480 rereplic, MCF10A rereplic)
COc1ccc(NC(=O)CSc2c3c(nc4ccccc24)CCC3)c(OC)c1	KB-V1 cytotox inconclusive, HT1080NT lethal inconclusive, HT1080 IDH1KD tx inconclusive
